Assay results as given in PubChem BioAssay (Tox21).
Where “and” joins values, the source holds several entries; their conditions need not be identical. Equal entries are not always repeated. Records with an inconclusive call do not appear. Entries that show only a call come without a potency. Calls of active or inactive are those of the source. Unless noted, the call rests on the fitted dose curve; in most records, active means well fitted curve in the direction sought with a large enough effect in the repeat runs; inconclusive means weak or mixed curves; inactive means no such curve, though single readings can be large; an effect the other way counts as inactive or inconclusive.

What was measured:
[1] = qHTS assay to identify small molecule antagonists of the androgen receptor (AR) signaling pathway using the MDA cell line in the presence of 0.5 nM R1881 - cell viability counter screen (AID 1259242); further: nearly all actives have a fitted effect of over 45% in size; further: potency means the concentration at half of the fitted maximal effect
How it was run: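 Live-cell protease activity was measured by CellTiter-Fluor fluorescence after 30 min. Before that, MDA-kb2 MMTV-luciferase cells had 16 hr at 37C without CO2, exposed to test compounds and 0.5 nM R1881 final.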

[2] = target: Estrogen receptor (Homo sapiens) (UniProt P03372); test: qHTS assay to identify small molecule antagonists of the estrogen receptor alpha (ER-alpha) signaling pathway using the BG1 cell line in the presence of 0.1 nM 17-beta-estradiol (AID 1259244); further: nearly all actives have a fitted effect of over 50% in size; further: potency means the concentration at half of the fitted maximal effect
Estrogen receptor (Homo sapiens), sequence (P03372 whole entry, looked up): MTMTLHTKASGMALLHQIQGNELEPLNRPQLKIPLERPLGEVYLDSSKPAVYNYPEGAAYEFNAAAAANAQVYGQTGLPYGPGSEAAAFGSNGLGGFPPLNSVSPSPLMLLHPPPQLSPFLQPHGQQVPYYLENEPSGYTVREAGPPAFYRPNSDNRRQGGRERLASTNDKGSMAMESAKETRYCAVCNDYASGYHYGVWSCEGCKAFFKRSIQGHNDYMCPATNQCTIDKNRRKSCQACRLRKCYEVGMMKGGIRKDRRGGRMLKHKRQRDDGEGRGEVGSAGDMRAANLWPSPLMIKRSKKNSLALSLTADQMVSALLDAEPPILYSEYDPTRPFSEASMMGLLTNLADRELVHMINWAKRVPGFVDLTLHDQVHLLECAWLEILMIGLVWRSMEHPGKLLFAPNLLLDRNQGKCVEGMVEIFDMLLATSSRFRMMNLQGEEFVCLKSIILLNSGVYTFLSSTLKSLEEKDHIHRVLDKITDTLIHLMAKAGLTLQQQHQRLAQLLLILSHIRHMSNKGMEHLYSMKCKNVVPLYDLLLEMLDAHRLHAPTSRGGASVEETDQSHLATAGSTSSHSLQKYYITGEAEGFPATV
How it was run: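 Luciferase luminescence (ONE-Glo, 30 min at room temperature) was read after 22 hr at 37C exposure to compounds plus 17beta-estradiol at 0.1 nM final. Cells were VM7Luc4E2 with endogenous ER-alpha and an ERE-driven luciferase, pre-cultured 5 days in hormone-depleted medium.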

[3] = qHTS assay to identify small molecule HDAC inhibitors - cell viability counter screen (AID 1259365); further: series mostly up to about 92 µM; nearly all actives have a fitted effect of over 50% in size
How it was run: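 Wild-type HCT-116 cells were seeded at 1,500 per well, incubated overnight at 37 C, then exposed to compounds in DMSO for 2hr. Viability was read by CellTiter-Glo luminescence after 30min at room temperature.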

[4] = qHTS assay to identify small molecule agonists of the sonic hedgehog signaling (Shh) pathway - cell viability counter screen (AID 1259366); further: nearly all actives have a fitted effect of over 50% in size; further: potency means the concentration at half of the fitted maximal effect
How it was run: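 NIH/3T3-derived 3T3 Gli1-Luc cells (stable Gli1-responsive firefly luciferase reporter) were seeded, rested 4 hr at 37 C/5% CO2, then exposed to compounds in DMSO for 24 hr; viability was read by CellTiter-Fluor fluorescence in the same wells.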

[5] = qHTS assay to identify small molecule antagonists of the sonic hedgehog signaling (Shh) pathway - cell viability counter screen (AID 1259367); further: nearly all actives have a fitted effect of over 55% in size; further: potency means the concentration at half of the fitted maximal effect
How it was run: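 CellTiter-Fluor signal in conditioned medium-stimulated 3T3 Gli1-Luc cells, 23 hr compound exposure, 37C.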

[6] = qHTS assay to identify small molecule agonists of the sonic hedgehog signaling (Shh) pathway (AID 1259368; calls by dose curve; further: series mostly up to about 92 µM; nearly all actives have a fitted effect of over 15% in size)
How it was run: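 Luminescence was read after 30 min at room temperature with luciferase reagent. Before that, 3T3Gli1-Luc cells (NIH/3T3 clone, stable Gli1-Luc reporter; 2,000/well) were exposed to compounds for 24 hr at 37C, 5% CO2, compounds being added 4 hr post-plating.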

[7] = qHTS assay to identify small molecule agonists of the androgen receptor (AR) signaling pathway in the presence of an antagonist - cell viability counter screen (AID 1259379); further: nearly all actives have a fitted effect of over 25% in size; further: potency means the concentration at half of the fitted maximal effect
How it was run: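 Cytotoxicity counter-screen run in the same wells as the nilutamide-challenged (3.0 µM final) AR agonist assay in MDA-kb2 cells. Compounds tested at 15 concentrations for 16 h, 37 °C without CO2; CellTiter-Fluor fluorescence read.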

[8] = qHTS assay to identify small molecule agonists of the estrogen receptor beta (ER-beta) signaling pathway - cell viability counter screen (AID 1259380); further: nearly all actives have a fitted effect of over 30% in size; further: potency means the concentration at half of the fitted maximal effect
How it was run: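 Cell viability counter screen: CellTiter-Glo luminescence (30 min, room temperature) measured in the same wells as the beta-lactamase readout, after 16 hr compound exposure at 37C of ER-beta-bla HEK293T cells in 2% charcoal-stripped FBS medium.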

[9] = qHTS assay to identify small molecule antagonists of the estrogen receptor beta (ER-beta) signaling pathway - cell viability counter screen (AID 1259382); further: nearly all actives have a fitted effect of over 55% in size; further: potency means the concentration at half of the fitted maximal effect
How it was run: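 Cytotoxicity was measured in the same wells by CellTiter-Glo luminescence after 30 min at room temperature. Cells were ER-beta-bla HEK293T in charcoal-stripped serum, given compound together with 1 nM E2 and incubated 16 h at 37C.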

[10] = target: Estrogen receptor (Homo sapiens) (UniProt P03372); test: qHTS assay to identify small molecule agonists of the estrogen receptor alpha (ER-alpha) signaling pathway in the presence of an antagonist (AID 1259383; calls by dose curve; further: top concentration of the series differs between compounds; nearly all actives have a fitted effect of over 15% in size)
How it was run: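 Agonist-mode confirmation run in the presence of 10.0nM (final) ICI-182,780 antagonist. The reporter was ERE-driven luciferase in VM7Luc4E2 cells, grown in charcoal-stripped serum. Cells were exposed to 15-concentration compound series for 22hr, then ONE-Glo luminescence was read.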

[11] = qHTS assay to identify small molecule agonists or antagonists of the thyroid stimulating hormone receptor (TSHR) signaling pathway - wild type cell line counter screen (AID 1259384; calls by dose curve)
How it was run: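 Counter screen in untransfected Hek293: compounds (15-point titration, triplicate) plus phosphodiesterase inhibitor Ro20-1724 added after 18 h plating; 30 min RT. Intracellular cAMP via competitive d2/cryptate immunoassay, 1 h incubation.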

[12] = target: Thyrotropin receptor (Homo sapiens) (UniProt P16473); test: qHTS assay to identify small molecule antagonists of the thyroid stimulating hormone receptor (TSHR) signaling pathway (AID 1259385; calls by dose curve; further: nearly all actives have a fitted effect of over 20% in size)
Thyrotropin receptor (Homo sapiens), sequence (P16473 whole entry, looked up): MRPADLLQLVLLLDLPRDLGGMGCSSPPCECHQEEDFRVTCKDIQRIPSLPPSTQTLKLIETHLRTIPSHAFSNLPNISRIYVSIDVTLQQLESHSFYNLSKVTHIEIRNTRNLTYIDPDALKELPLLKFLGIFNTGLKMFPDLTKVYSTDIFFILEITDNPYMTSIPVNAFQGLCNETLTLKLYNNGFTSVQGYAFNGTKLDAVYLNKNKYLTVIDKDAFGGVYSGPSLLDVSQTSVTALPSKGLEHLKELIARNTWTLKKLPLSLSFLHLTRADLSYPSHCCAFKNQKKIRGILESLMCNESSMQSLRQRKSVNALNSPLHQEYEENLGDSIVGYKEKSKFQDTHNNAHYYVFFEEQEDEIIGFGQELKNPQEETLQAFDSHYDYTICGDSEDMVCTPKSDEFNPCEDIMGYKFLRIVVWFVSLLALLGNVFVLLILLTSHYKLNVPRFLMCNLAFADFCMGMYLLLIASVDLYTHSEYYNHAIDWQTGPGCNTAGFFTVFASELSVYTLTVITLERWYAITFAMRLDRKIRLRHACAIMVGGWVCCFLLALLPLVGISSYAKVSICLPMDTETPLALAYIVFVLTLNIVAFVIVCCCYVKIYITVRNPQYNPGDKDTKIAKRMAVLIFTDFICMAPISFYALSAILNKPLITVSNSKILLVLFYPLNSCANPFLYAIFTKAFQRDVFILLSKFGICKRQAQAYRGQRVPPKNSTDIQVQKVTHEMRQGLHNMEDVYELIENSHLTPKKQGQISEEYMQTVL
How it was run: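 Antagonist mode: compound-treated TSHR-expressing HEK293 cells were stimulated with 1.5 ng/mL TSH (final) in presence of Ro20-1724 for 30 min at RT. HTRF cAMP detection after 1 h; each compound tested at 15 concentrations, triplicate.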

[13] = qHTS assay to identify small molecule agonists of the estrogen receptor alpha (ER-alpha) signaling pathway in the presence of an antagonist - cell viability counter screen (AID 1259386); further: nearly all actives have a fitted effect of over 30% in size; further: potency means the concentration at half of the fitted maximal effect
How it was run: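 Compounds tested at 15 concentrations for 22 h at 37C alongside 10.0nM (final) ICI-182,780 antagonist, in VM7Luc4E2 cells grown in phenol red-free, charcoal-stripped medium. Viability read by CellTiter-Fluor fluorescence after 1 h reagent incubation.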

[14] = qHTS assay to identify small molecule HDAC inhibitors (AID 1259364); further: top concentration of the series differs between compounds; nearly all actives have a fitted effect of over 45% in size
How it was run: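 Luminescence read after 30 min room-temperature HDAC-Glo incubation measures cellular class I/II HDAC activity. Compounds were applied for 2 hr at 37 C to HCT-116 wild-type cells seeded the day before.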

[15] = qHTS assay to identify small molecule antagonists of the sonic hedgehog signaling (Shh) pathway (AID 1259369; calls by dose curve; further: nearly all actives have a fitted effect of over 45% in size; further: potency means the concentration at half of the fitted maximal effect)
How it was run: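 Antagonist mode: compound added to 3T3 Gli1-Luc cells followed by conditioned-medium stimulation, 24 h at 37 C, 5% CO2. Inhibition taken as loss of Gli1-driven luciferase luminescence.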

[16] = target: Estrogen receptor beta (Homo sapiens) (UniProt Q92731); test: qHTS assay to identify small molecule agonists of the estrogen receptor beta (ER-beta) signaling pathway (AID 1259377; active means well fitted activation curve with a large enough effect in the signal ratio in the repeat runs, not every such curve was filed as active; the % refers to the signal ratio)
Estrogen receptor beta (Homo sapiens), sequence (Q92731 whole entry, looked up): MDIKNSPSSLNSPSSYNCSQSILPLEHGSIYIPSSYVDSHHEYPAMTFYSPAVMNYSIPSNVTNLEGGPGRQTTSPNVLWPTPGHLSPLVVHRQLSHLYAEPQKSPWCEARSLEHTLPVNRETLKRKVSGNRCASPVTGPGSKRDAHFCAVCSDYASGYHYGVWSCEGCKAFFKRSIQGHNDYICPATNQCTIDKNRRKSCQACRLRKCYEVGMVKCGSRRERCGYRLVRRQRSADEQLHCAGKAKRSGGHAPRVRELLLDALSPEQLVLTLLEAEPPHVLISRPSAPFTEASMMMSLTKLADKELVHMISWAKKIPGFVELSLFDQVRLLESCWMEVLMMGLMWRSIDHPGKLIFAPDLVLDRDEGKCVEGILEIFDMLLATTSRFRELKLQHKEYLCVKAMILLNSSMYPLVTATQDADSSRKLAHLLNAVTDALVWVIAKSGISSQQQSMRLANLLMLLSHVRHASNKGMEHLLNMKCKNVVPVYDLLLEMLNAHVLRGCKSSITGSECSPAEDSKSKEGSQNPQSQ
How it was run: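 ER-beta-UAS-bla HEK293T (GripTite) cells carrying a UAS-driven beta-lactamase reporter, in medium with 2% charcoal-stripped FBS, were exposed to compounds for 16 hr at 37C; LiveBLAzer B/G FRET substrate was then added and fluorescence read after 2 hours at room temperature.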

[17] = target: Estrogen receptor beta (Homo sapiens) (UniProt Q92731); test: qHTS assay to identify small molecule antagonists of the estrogen receptor beta (ER-beta) signaling pathway (AID 1259378; active means well fitted inhibition curve with a large enough effect in the signal ratio in the repeat runs, not every such curve was filed as active; the % refers to the signal ratio; further: potency means the concentration at half of the fitted maximal effect)
How it was run: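 Antagonist mode: compounds added to beta-lactamase reporter HEK293T ER-beta-UAS cells stimulated with E2 (1nM final), 16 hr at 37C. LiveBLAzer B/G FRET substrate, 2 hours room temperature, fluorescence read-out.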

Q: What does the source list for `ClC/C=C\CCl`?
A: Potency [1]: inactive; Potency [2]: inactive; Potency [3]: inactive; Potency [4]: inactive; Potency [5]: inactive; Potency [6]: inactive; Potency [7]: inactive; Potency [8]: inactive; Potency [9]: inactive; Potency [10]: inactive; outcome [11]: inactive; Potency [12]: inactive; Potency [13]: inactive

Q: What does the source list for `CC(COC(=O)c1ccccc1)OC(=O)c1ccccc1` (stereo not drawn)?
A: Potency [1]: inactive; Potency [2]: inactive; Potency [14]: inactive; Potency [4]: inactive; Potency [5]: inactive; Potency [7]: inactive; Potency [8]: inactive; Potency [9]: inactive; Potency [10]: inactive; outcome [11]: inactive; Potency [12]: inactive; Potency [13]: inactive

Q: Which results are given for `S=P(N1CC1)(N1CC1)N1CC1`?
A: Potency [1]: inactive; Potency [2]: inactive; Potency [14]: inactive; Potency [5]: 57.4 µM (active); Potency [6]: inactive; Potency [15]: 22.9 µM (active); Potency [7]: inactive; Potency [8]: inactive; Potency [9]: inactive; Potency [10]: inactive; outcome [11]: inactive; Potency [13]: inactive

Q: Which results are given for `O=C1c2c(O)ccc([N+](=O)[O-])c2C(=O)c2c([N+](=O)[O-])ccc(O)c21`?
A: Potency [1]: 27.1 µM (active); Potency [2]: 27.1 µM (active); Potency [4]: 17.1 µM (active); Potency [5]: 10.8 µM (active); Potency [6]: inactive; Potency [15]: 1.52 µM (active); Potency [7]: 27.1 µM (active); Potency [8]: 15.2 µM (active); Potency [9]: 17.1 µM (active); Potency [10]: inactive; Potency [12]: inactive; Potency [13]: 24.1 µM (active)

Q: With `CSc1c(Cl)c(Cl)c(Cl)c(Cl)c1Cl` as the compound, how does the Potency [1] read?
A: inactive

Q: And the Potency [14]?
A: inactive

Q: And the Potency [3]?
A: inactive

Q: And the Potency [4]?
A: inactive

Q: And the Potency [5]?
A: inactive

Q: And the Potency [6]?
A: inactive

Q: And the Potency [15]?
A: inactive

Q: What about the Potency [16] of the same compound?
A: inactive

Q: And the Potency [17]?
A: inactive

Q: And the Potency [7]?
A: inactive

Q: And the Potency [9]?
A: inactive

Q: And the outcome [11]?
A: inactive

Q: And the Potency [13]?
A: inactive

Q: With `SCCCCCCCCS` as the compound, how does the Potency [1] read?
A: inactive

Q: And the Potency [3]?
A: inactive

Q: What about the Potency [4] of the same compound?
A: inactive

Q: What about the Potency [5] of the same compound?
A: inactive

Q: And the Potency [6]?
A: inactive

Q: And the Potency [15]?
A: inactive

Q: What about the Potency [7] of the same compound?
A: inactive

Q: And the Potency [8]?
A: inactive

Q: And the Potency [9]?
A: inactive

Q: What about the outcome [11] of the same compound?
A: inactive

Q: And the Potency [12]?
A: inactive

Q: And the Potency [13]?
A: inactive

Q: Which results are given for `CCCCCCOc1cc(C)c(O)c(C)c1C`?
A: Potency [1]: inactive; Potency [14]: inactive; Potency [5]: 61.9 µM (active); Potency [15]: 61.9 µM (active); Potency [8]: 55.1 µM (active); Potency [9]: 61.9 µM (active); Potency [10]: inactive; outcome [11]: inactive

Q: For `CC(C)(C)c1cc(/C=C2\SC(=N)NC2=O)cc(C(C)(C)C)c1O`, which Potency [1] is on record?
A: inactive

Q: And the Potency [14]?
A: inactive

Q: And the Potency [4]?
A: inactive

Q: And the Potency [5]?
A: inactive

Q: And the Potency [6]?
A: inactive

Q: What about the Potency [7] of the same compound?
A: inactive

Q: And the Potency [9]?
A: inactive

Q: And the Potency [10]?
A: inactive

Q: And the outcome [11]?
A: inactive

Q: What about the Potency [12] of the same compound?
A: inactive

Q: For `CC(C)(c1cc(Br)c(O)c(Br)c1)c1cc(Br)c(O)c(Br)c1`, which Potency [1] is on record?
A: inactive

Q: What about the Potency [3] of the same compound?
A: inactive

Q: And the Potency [4]?
A: inactive

Q: And the Potency [5]?
A: inactive

Q: What about the Potency [6] of the same compound?
A: inactive

Q: What about the Potency [15] of the same compound?
A: 60.9 µM (active) and 64.9 µM (active)

Q: What about the Potency [7] of the same compound?
A: inactive

Q: And the Potency [8]?
A: 68.3 µM (active) and 68.4 µM (active)

Q: What about the Potency [9] of the same compound?
A: 68.4 µM (active)

Q: What about the outcome [11] of the same compound?
A: inactive

Q: And the Potency [12]?
A: inactive

Q: And the Potency [13]?
A: inactive

Q: For `Clc1ccc(C(c2ccccc2Cl)C(Cl)Cl)cc1` (stereo not drawn), which Potency [1] is on record?
A: inactive

Q: And the Potency [14]?
A: inactive

Q: And the Potency [4]?
A: inactive

Q: What about the Potency [5] of the same compound?
A: inactive

Q: And the Potency [6]?
A: inactive

Q: And the Potency [15]?
A: inactive

Q: What about the Potency [16] of the same compound?
A: inactive

Q: And the Potency [17]?
A: 19.3 µM (active)

Q: And the Potency [7]?
A: inactive

Q: What about the Potency [8] of the same compound?
A: 48.6 µM (active)

Q: And the Potency [9]?
A: inactive

Q: What about the outcome [11] of the same compound?
A: inactive

Q: What about the Potency [12] of the same compound?
A: inactive

Q: And the Potency [13]?
A: inactive
